This is a sample that favours compounds with a hit; in the whole collection about 12% have one here.
HP1b binding inh: blocks HP1-beta chromodomain binding to methylated histone tails | P83916 | AlphaScreen HP1-beta / biotin-H3K9me3 peptide binding | 390,000 compounds, 0.56% hits | Potency, µM (top dose mostly 114 µM), for the others: at the top dose activity change, negative = inhibition, actives largely listed as inhibitors | AID 540317; also: nearly all actives have a fitted effect of over 70% in size
Target sequence (P83916 whole entry, looked up): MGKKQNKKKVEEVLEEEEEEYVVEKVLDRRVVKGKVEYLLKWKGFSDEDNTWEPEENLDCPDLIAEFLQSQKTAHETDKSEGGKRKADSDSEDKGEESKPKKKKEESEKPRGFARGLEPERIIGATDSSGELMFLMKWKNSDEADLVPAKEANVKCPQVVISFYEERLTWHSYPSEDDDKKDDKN
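Compound inhibition of the preformed complex between 50 nM HP1-beta and 50 nM biotinylated H3K9me3 peptide was read by AlphaScreen. Buffer was PBS pH 7.4 with 0.01% Tween-20. Incubations ran 30 min at room temperature, with 10 ug/mL donor/acceptor beads.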
Sfp inh: Sfp phosphopantetheinyl transferase inhibition; Biochemical Sfp PPTase activity, qHTS; AID 1490; 310,000 compounds, 3.5% hits; Potency, µM, for the others: largest response in the series, negative = inhibition, actives largely listed as inhibitors;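 also: the enzyme is Sfp with the accession as filed and its product quenches rhodamine fluorescence; 0% = enzyme reaction without inhibitor and -100% = no enzyme wells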
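Compounds were incubated with enzyme (final 15 nM) for 15 min at room temperature before substrate addition started the reaction. Fluorescence at 525 nm excitation, 598 nm emission was recorded immediately and after 30 minutes.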
JMJD2A Tudor: inhibitors of human JMJD2A Tudor domain. 390,000 compounds, 4.4% hits. O75164. Potency, µM (top dose mostly 114 µM), inactives show top-dose activity change, negative = inhibition, usual class: inhibitors. AlphaScreen JMJD2A-Tudor / H3K4me3 peptide binding; also: % is scaled to controls: 0 for no effect and ±100 for the full control effect; nearly all actives have a fitted effect of over 50% in size
BAZ2B inh: BAZ2B (human) inhibition; AlphaScreen BAZ2B-H3K14Ac peptide displacement; Potency, µM (doses to about 114 µM), for inactives: top-dose activity change, negative = inhibition, most hits filed as inhibitors; 360,000 compounds, 4.4% hits; AID 504333; also: % is scaled to controls: 0 for no effect and ±100 for the full control effect; nearly all actives have a fitted effect of over 60% in size
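Complex of BAZ2B and biotin-H3K14Ac (50 nM apiece) forms over 30 min at RT, then faces library compounds up to 110 uM for another 30 min; AlphaScreen beads added, 20 min dark incubation, luminescence read.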
G9a block: inhibitors of human histone lysine methyltransferase G9a; Q96KQ7; G9a H3K9 monomethylation, AlphaScreen, 2 h; Potency, µM (top dose mostly 102 µM), inactives show at the highest dose activity, negative = inhibition, actives largely listed as inhibitors; 350,000 compounds, 8.8% hits; AID 504332; also: % is scaled to controls: 0 for no effect and ±100 for the full control effect; nearly all actives have a fitted effect of over 75% in size
Target sequence (Q96KQ7 913-1193 limits assumed): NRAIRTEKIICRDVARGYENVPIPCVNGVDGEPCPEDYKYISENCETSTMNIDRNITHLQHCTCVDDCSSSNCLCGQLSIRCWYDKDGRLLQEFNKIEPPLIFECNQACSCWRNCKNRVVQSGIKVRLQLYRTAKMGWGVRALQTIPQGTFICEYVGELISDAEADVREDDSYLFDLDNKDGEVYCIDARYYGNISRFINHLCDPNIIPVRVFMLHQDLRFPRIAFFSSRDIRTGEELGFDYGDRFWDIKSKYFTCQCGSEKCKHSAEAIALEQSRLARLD
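AlphaScreen detection with an anti-monomethyl H3K9 antibody quantified product after a 2 h room-temperature reaction containing 500 nM biotinylated H3K9 peptide, 20 µM SAM and 20 nM enzyme, which had been preincubated 15 min with compound.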
* marks the source's active call; other numbers are inactive results; [ ] = dose if it differs, or a comment. Calls follow the shape of the dose curve; as a rule, active = well fitted curve in the direction sought with a large enough effect; inconclusive = small, poorly fitted or top-dose-only effect, or another doubt; inactive = no such curve, though single readings can be large; an effect the other way counts as inactive or inconclusive. Potency is read from the fitted curve at half-maximal effect.

What do the screens show for `CCOC(=O)c1c(C)sc(-c2c(-c3cc(C)ccc3C)[nH]c3c2c(=O)n(C)c(=O)n3C)c1O`?
HP1b binding inh: 4.5%; JMJD2A Tudor: inconclusive; BAZ2B inh: 79.4µM*; G9a block: inconclusive

What do the screens show for `CC12CN3CC(=O)N4CC5(C)CN(CC(C)(C4)C5=O)C(=O)CN(C1)CC(C)(C3)C2=O`?
HP1b binding inh: 37.6%; Sfp inh: 6.6%; JMJD2A Tudor: -22.4%; BAZ2B inh: -8.3%; G9a block: 35.5µM*

Results for CSc1ccccc1NC(=O)CNCCCN1CCOCC1 ?
HP1b binding inh: -26.4%[57 µM]; Sfp inh: inconclusive; JMJD2A Tudor: 0.112µM*; BAZ2B inh: 56.2µM*; G9a block: 3.55µM*

What do the screens show for `Cc1csc(SCC(=O)NC(=O)c2ccccc2)n1`?
HP1b binding inh: 2.4%; JMJD2A Tudor: -13.1%; BAZ2B inh: -0.6%; G9a block: -35.2%

What do the screens show for `CCOc1ccc(/C(O)=C2/C(=O)C(=O)N(CC3CCCO3)C2c2ccc(C)o2)cc1` (configuration not stated)?
HP1b binding inh: 49.3%; Sfp inh: -21.6%; JMJD2A Tudor: inconclusive; BAZ2B inh: -7.4%; G9a block: 34.2%[12.7 µM]

What do the screens show for `CCOC(=O)C1CCCN(C(=O)c2ccc3oc(CCc4ccccc4)nc3c2)C1` (configuration not stated)?
HP1b binding inh: 17.7%[57 µM]; Sfp inh: 1.5%; JMJD2A Tudor: -14.8%; BAZ2B inh: -13.5%; G9a block: 23.0%

What do the screens show for `CCOC(=O)C1(CCCc2ccccc2)CCN(C(=O)c2cnc(C)cn2)CC1`?
HP1b binding inh: 10.4%; Sfp inh: -13.4%; JMJD2A Tudor: -12.5%; BAZ2B inh: -2.9%

What do the screens show for `CCOC(=O)c1ccc(N2C(=O)C3C(C2=O)C(C(=O)c2ccc(Cl)cc2)N2CCCC32)cc1` (configuration not stated)?
HP1b binding inh: 32.1%; Sfp inh: inconclusive; JMJD2A Tudor: -33.1%; BAZ2B inh: 50.1µM*; G9a block: inconclusive

Results for C=CCn1c(O)c(N=NC(=S)Nc2ccc(OC)cc2)c2ccccc21 ?
HP1b binding inh: inconclusive; Sfp inh: -13.2%; JMJD2A Tudor: inconclusive; BAZ2B inh: inconclusive; G9a block: 28.2µM*

Results for CCCn1c(N2CCN(CC(=O)Nc3ccc4c(c3)OCCO4)CC2)nc2ccccc21 ?
HP1b binding inh: 26.8%; Sfp inh: -4.1%; JMJD2A Tudor: inconclusive; BAZ2B inh: inconclusive; G9a block: 50.1µM*

How did O=C(NC(Cc1c[nH]c2ccccc12)C(=O)O)c1cccs1 (configuration not stated) do in these assays?
HP1b binding inh: 22.5%; Sfp inh: 8.9%; JMJD2A Tudor: 2.7%[57.1 µM]; BAZ2B inh: -15.3%; G9a block: 11.0%

Results for CCCCCCCn1ccc(=N)cc1 ?
HP1b binding inh: 11.4%; Sfp inh: 10.1%; JMJD2A Tudor: 12.9%; BAZ2B inh: -4.4%; G9a block: 6.31µM*

Results for CCc1ccccc1NC(=S)N=Nc1c(O)n(C)c2ccc(S(=O)(=O)N3CCOCC3)cc12 ?
HP1b binding inh: 2.7%; Sfp inh: 18.9%; JMJD2A Tudor: -24.7%; BAZ2B inh: -38.6%; G9a block: inconclusive

How did CC(=O)NC(Cc1ccccc1)C(=O)N1CCN(C(=S)NCC(C)C)CC1 (configuration not stated) do in these assays?
HP1b binding inh: 16.3%; Sfp inh: 18.6%; JMJD2A Tudor: -13.1%; BAZ2B inh: -6.7%; G9a block: -8.2%[59 µM]

How did O=[N+]([O-])c1cccc(C(O)C23CN4CN(CN(C4)C2)C3)c1 (configuration not stated) do in these assays?
HP1b binding inh: 21.8%; Sfp inh: -1.2%; JMJD2A Tudor: -8.0%; BAZ2B inh: 4.6%

How did Cc1ccc(S(=O)(=O)NN2C(=O)/C(=C/c3cccnc3)SC2=S)cc1 do in these assays?
HP1b binding inh: 34.6%; Sfp inh: -5.5%; JMJD2A Tudor: -11.2%; BAZ2B inh: -26.7%; G9a block: -2.6%

How did CC1CCCN(C(=O)C2CCN(C(=O)Nc3ccccc3)CC2)C1 (configuration not stated) do in these assays?
HP1b binding inh: 38.1%; JMJD2A Tudor: -14.4%; BAZ2B inh: 11.6%; G9a block: 14.8%[59 µM]
